# Unmarked numbers belong to inactive results.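 The calls were made as follows: active = AUC reduced over 20% with Padj below 0.05 in at least 2 of 3 replicates; inactive = otherwise.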
# Test system: Parabacteroides merdae
# Assay: growth AUC relative to DMSO control (median of replicates) (fraction); higher = more growth (less inhibition), active = hit call of the paper
# Conditions: 20 µM; 24 h
# How it was run: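 Area under the growth curve was normalised to the plate median of solvent-only wells, except on the industrial chemical plate, where row and column medians were used. Curves came from gut bacterial monocultures grown anaerobically at 37 °C in mGAM with 20 µM compound (1% DMSO), starting at OD600 0.05 and read at OD600 every hour for 24 h. The minimum OD of each curve was set to 0, and values are medians of three biological replicates grown on separate days.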
row,SMILES,growth AUC
1,O=C(O)Cc1c(Cl)ccc(Cl)c1Cl,1.01
2,COc1cc(OC)c(Cl)cc1N,1.04
3,O=S(Cc1ccc(Cl)cc1)c1ccc(Cl)cc1 (centres undefined),1
4,Cc1cc(C)c(C2=C(O)C3(CCCC3)OC2=O)c(C)c1,1
5,CN(C)C(=O)c1cccnc1S(N)(=O)=O,1
6,CCCN(CCOc1c(Cl)cc(Cl)cc1Cl)C(N)=O,0.977
7,Cc1nn(C)c(OCC(=O)c2ccccc2)c1C(=O)c1ccc(Cl)cc1Cl,0.926
8,CC(C)(C)Nc1nc(N)nc(Cl)n1,0.97
9,COC(=O)c1c(Cl)nn(C)c1S(=O)(=O)NC(=O)Nc1nc(OC)cc(OC)n1,0.99
10,[S],1
11,CCCCCCCCc1c(CC)nc2ncnn2c1N,0.964
12,Cn1cc(C(=O)Nc2ccccc2-c2cc(F)c(F)c(F)c2)c(C(F)F)n1,0.937
13,CCCOc1nc2ccc(I)cc2c(=O)n1CCC,0.923
14,CNc1nc(NC(C)C)nc(SC)n1,0.993
15,CC(C)(C)[C@@H](O)[C@@H](Cc1ccc(Cl)cc1)n1cncn1 (mixture of isomers),0.911
16,Cc1ccc2c(c1)[C@H](Nc1nc(N)nc(C(C)F)n1)[C@@H](C)C2 (some centres undefined),0.972
17,CCN(CC)c1nc(C)cc(=O)[nH]1,1
18,Clc1ccc(C(c2ccccc2Cl)C(Cl)Cl)cc1 (centres undefined),0.976
19,CSc1nc(NC2CC2)nc(NC(C)(C)C)n1,0.991
20,CCc1cccc(C)c1N(C(=O)C(=O)O)[C@@H](C)C(=O)O,1.03

row,SMILES,growth AUC
1,CCNc1nc(NC(C)(C)C)[nH]c(=O)n1,0.994
2,CC(C)N(C(=O)C(=O)O)c1ccccc1,1.03
3,Cc1nn(C)c(F)c1C(=O)Nc1ccccc1C(C)CC(C)C (centres undefined),0.946
4,CC(C)c1cc(Oc2ccccc2)cc(C(C)C)c1NC(=S)NC(C)(C)C,0.957
5,CCCCOCCOC(=O)COc1ccc(Cl)cc1Cl,0.954
6,CCOC(=O)C(C)Oc1ccc(Oc2nc3ccc(Cl)cc3o2)cc1 (racemic),0.969
7,C/C=C/C(=O)Oc1c(C(C)CCCCCC)cc([N+](=O)[O-])cc1[N+](=O)[O-] (mixture of isomers),0.00823 (active)
8,c1ccc2c(c1)Cc1ccccc1-2,1.02
9,CC(C)(C)C(O)/C(=C\c1ccc(Cl)cc1)n1cncn1 (centres undefined),0.948
10,Oc1ccccc1,1.01
11,Cc1c(Br)c2ccc(F)cc2n1S(=O)(=O)c1ncn(S(=O)(=O)N(C)C)n1,0.949
12,NC(Cn1cncn1)C(=O)O (centres undefined),1.01
13,CCCCC(CC)COC(=O)COc1ccc(Cl)cc1C (centres undefined),0.937
14,c1ccc(CNc2ncnc3nc[nH]c23)cc1,1.02
15,CON=C(Cc1cccnc1)c1ccc(Cl)cc1Cl,1.01
16,COC(=O)Cc1cccc2ccccc12,0.995
17,CC1(C)C(=O)Oc2ccc(OS(C)(=O)=O)cc21,0.979
18,CN(C)c1ccc(N=NS(=O)(=O)[O-])cc1.[Na+],0.996
19,CCOC(=O)Cn1c(=O)sc2cccc(Cl)c21,0.98
